GPR151 ag: activators of human GPR151. Q8TDV0. PathHunter beta-arrestin GPR151 cells, luminescence. activation, % at 11.2 µM. 650,000 compounds, 1% hits. AID 1508602; in the data active means activation above about 4.9%;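 further: 0% = median of compound wells and 100% = cells with positive control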
FBW7 act: activators of human E3 ligase FBW7; AID 1259310; AlphaScreen FBW7–phospho-cyclin E peptide binding, activator screen; 650,000 compounds, 0.13% hits; normalized activity (activation), % at 26.1 µM; in the data active means normalized activity above about 1.9%;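 further: purified mutant Fbw7 with reduced substrate affinity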
Target sequence (Q969H0 whole entry, looked up): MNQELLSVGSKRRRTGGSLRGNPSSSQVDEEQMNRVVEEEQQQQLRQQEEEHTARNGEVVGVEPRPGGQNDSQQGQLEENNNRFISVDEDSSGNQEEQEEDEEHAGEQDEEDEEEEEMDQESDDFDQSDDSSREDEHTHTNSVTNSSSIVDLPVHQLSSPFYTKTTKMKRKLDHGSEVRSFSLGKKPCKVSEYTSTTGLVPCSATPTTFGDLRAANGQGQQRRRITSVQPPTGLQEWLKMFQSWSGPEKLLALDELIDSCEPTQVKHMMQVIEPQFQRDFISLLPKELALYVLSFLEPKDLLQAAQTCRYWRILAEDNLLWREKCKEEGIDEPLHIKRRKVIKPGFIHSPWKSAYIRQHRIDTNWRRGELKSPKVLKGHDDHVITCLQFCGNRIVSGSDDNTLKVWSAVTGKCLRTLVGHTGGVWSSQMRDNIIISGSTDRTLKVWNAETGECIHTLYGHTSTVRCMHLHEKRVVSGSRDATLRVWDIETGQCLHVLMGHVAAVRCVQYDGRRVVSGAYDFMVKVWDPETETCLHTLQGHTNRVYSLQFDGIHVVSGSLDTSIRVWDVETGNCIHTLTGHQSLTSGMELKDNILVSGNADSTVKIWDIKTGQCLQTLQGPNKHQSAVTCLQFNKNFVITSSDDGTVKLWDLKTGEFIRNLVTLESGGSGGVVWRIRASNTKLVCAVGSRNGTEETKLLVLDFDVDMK
TEAD-YAP block: TEAD-YAP interaction inhibition. HEK-TIYL cells, TEAD-Gal4/YAP UAS-luciferase luminescence. inhibition, % at 9.12 µM. 640,000 compounds, 1.4% hits. AID 1259422; in the data active means inhibition above about 32%;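 further: 0% = median of test compound wells and 100% = reference inhibitor wells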
MITF primary: human MITF inhibition, primary screen; O75030; AlphaScreen MITF homodimerization, bead proximity signal; inhibition, % at 2.6 µM; 650,000 compounds, 0.91% hits; in the data active means inhibition above about 50%;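 further: 0% = vehicle wells with protein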
Numbers without * were called inactive; . = no result shown. This is a sample that favours compounds with a hit; in the whole collection about 3.5% have one here.

SMILES | GPR151 ag | FBW7 act | TEAD-YAP block | MITF primary
COc1ccc(S(=O)(=O)N2CCN(Cc3ccccc3C(F)(F)F)CC2)cc1 | -1 | 0 | 3 | -5
O=C(Nc1nnc(-c2ccc(F)cc2)o1)c1cccc(C(F)(F)F)c1 | 1 | 0 | 69* | -8
Cc1cc(NC(=O)c2ccc(S(=O)(=O)NC3CC3)cc2)c2cc(F)cc(F)c2n1 | -1 | 0 | 48* | -11
CC1=C(C(=O)N2CCc3ccc(NC(=O)c4ccccc4Cl)cc3C2)OCCO1 | -2 | 0 | 4 | 6
NNC(=O)c1n[nH]c2c1CCCC2 | 0 | 0 | 8 | 5
CCOc1ccc(C2Oc3c(cccc3OC)C=C2[N+](=O)[O-])cc1OC (stereo not drawn) | -1 | 1 | 14 | 12
CN1CCC(=C2c3ccccc3Sc3ccccc32)CC1 | 2 | 0 | 6 | -4
CCC(C)NC(=O)CSc1nc2cc3c(cc2cc1C#N)OCO3 (stereo not drawn) | -2 | 0 | 51* | 9
CCOC(=O)N1CCN(C(=O)C2CCN(c3nc4ccc(CC)cc4s3)CC2)CC1 | 0 | 1 | 11 | -7
Cc1cc(C)cc(NS(=O)(=O)c2ccc3c4c2CC(=O)N4CC(C)S3)c1 (stereo not drawn) | 0 | 0 | 34* | 2
O=C1CC(c2ccc3c(c2)OCO3)Sc2nc3ccccc3n21 (stereo not drawn) | -1 | 0 | 76* | -3
CCOc1cc(C2C(C(=O)OC)=CN(Cc3ccc(OC)c(OC)c3)C=C2C(=O)OC)ccc1O | 0 | 1 | 48* | 13
CS(=O)(=O)N(CC(=O)Nc1ccc(F)c(Cl)c1)c1ccccc1F | 0 | 0 | 11 | 0
c1csc(-c2nc(NC3CC3)c3ncn(-c4ccsc4)c3n2)c1 | -2 | 0 | 34* | 10
CCCCC/C=C\C/C=C\CCCCCCCC(=O)O[C@H](COC(=O)CCCCCCCCCCCCCCC)COP(=O)(O)OCCN | 1 | . | . | 16
COc1cccc(C(=O)N2CCN(Cc3ccccc3[N+](=O)[O-])CC2)c1 | 0 | 0 | -3 | 48
C=CCNC(=O)C(=O)NCc1ccccc1C | -1 | 0 | -1 | 25
O=C(CNC(=O)c1ccccc1)N/N=C/c1ccccc1[N+](=O)[O-] | 1 | 0 | -12 | -7
Cc1cc(C)n(C(=O)c2ccc(F)c(F)c2)n1 | -1 | 1 | 9 | 5
O=C(C1CC(Cc2ccccc2)=NO1)N1CCc2[nH]ncc2C1 (stereo not drawn) | 4 | 0 | -16 | 2
CCN1/C(=C/C(=C(C#N)C#N)C(F)(F)F)C=Cc2ccccc21 | 0 | 0 | 2 | 8
COCCOC(=O)C1=C(C)Nc2ccc(C)cc2S1 | 0 | 0 | 4 | 17
Cc1nn(-c2ccc(F)cc2)c2ncc(C(=O)NCCCn3ccnc3)c(Cl)c12 | -1 | 0 | 65* | -9
O=C(OCCOc1ccc(Br)cc1)c1cccnc1Cl | 1 | 0 | 4 | -6
CCOC(=O)CSC1=C(C#N)C(c2ccc(C)s2)CC(=O)N1 (stereo not drawn) | -1 | 0 | 54* | 20
SMILES | GPR151 ag | FBW7 act | TEAD-YAP block | MITF primary
CCCc1ccc(-c2ccc(C(=O)OCC(C)CC)cc2)nc1 (stereo not drawn) | 0 | 0 | -7 | 7
c1cc(-c2ccc3cnc(Nc4ccc(-n5cnc(N6CCOCC6)n5)cc4)nc3c2)c[nH]1 | 4 | -1 | 53* | 6
O=C(c1ccccc1)n1c(=S)nc2ccccn21 | -2 | 0 | 40* | 14
NS(=O)(=O)c1ccc(Nc2nccc(-c3cccc(Nc4ccccc4)c3)n2)cc1 | 3 | 0 | 54* | 1
CC(=O)Nc1ccccc1NC(=O)Cc1ccc(Cl)cc1 | 1 | 0 | 5 | 1
COc1ccc(CCNc2ncnc3ccc(I)cc23)cc1OC | 4 | 0 | 74* | 9
CCN1/C(=C/C=C/c2oc3ccc4ccccc4c3[n+]2CC)Oc2ccc3ccccc3c21 | 2 | 0 | 78* | -8
CC(=O)c1c(C)[nH]c(C(=O)OCCCCN2C(=O)c3ccccc3C2=O)c1C | 0 | 0 | 54* | -6
O=C(c1cc2nc(-c3ccc4c(c3)OCO4)cc(C(F)(F)F)n2n1)N1CCN(c2cccc(Cl)c2)CC1 | 0 | 0 | 5 | 2
N#CC1=C(N)Oc2c(sc3ccccc23)C1c1ccc(Cl)cc1Cl (stereo not drawn) | 0 | 0 | -1 | 6
CN(C)c1ccc(C(=O)NCc2ccc3c(c2)CCO3)cc1 | 0 | 1 | -3 | -5
Cc1c(N=C2C(=O)N(CC(=O)O)c3ccccc32)c(=O)n(-c2ccccc2)n1C | -1 | 2.3* | 8 | 5
COc1ccc(C2Oc3c(cc(Br)cc3OC)C=C2[N+](=O)[O-])cc1OC (stereo not drawn) | -1 | 0 | 70* | 4
O=C(Nc1ccc(Sc2nc3ccccc3s2)c(Cl)c1)c1cc([N+](=O)[O-])ccc1Cl | 0 | 0 | 32* | 11
CCN(CC)S(=O)(=O)c1cc(C(=O)Nc2cccc(C)c2)ccc1F | -2 | 0 | -22 | -11
Cc1ccc(N2C(=O)CSC2c2cccc([N+](=O)[O-])c2)cc1F (stereo not drawn) | -1 | 0 | 34* | 0
COc1ccc(NC(=O)COC(=O)C(CC(C)C)NC(N)=O)cc1Cl (stereo not drawn) | -1 | 0 | 5 | 3
COc1cccc2cc(C(=O)Nc3nccs3)c(=Nc3ccccc3)oc12 | 4 | 0 | -10 | 5
Nc1ccc(-c2nc3cc(N)ccc3s2)cc1 | -5 | 2 | 47* | 5
Cn1c(Nc2nccc(NCCOc3ccccc3)n2)nc2ccccc21 | -1 | 0 | -4 | 15
COc1ccccc1CNC(=O)c1nn(C)c2c1COc1ccccc1-2 | 0 | 0 | -15 | 8
Fc1cccc(Nc2nc3nonc3nc2Nc2cccc(F)c2)c1 | 0 | 0 | 24 | -5
CCN(CC)c1nc(Nc2ccc(-n3ccnc3)cc2)nc(Nc2cc(OC)c(OC)c(OC)c2)n1 | -1 | 0 | 75* | 12
CCCNc1ccnc2c(-c3cccc(N(C)C)c3)cnn12 | 1 | -1 | 32* | 5
COc1ccc(CNc2ccc(C(=O)Nc3ccc(C)cc3C)cc2[N+](=O)[O-])cc1 | -2 | 0 | 56* | -12
SMILES | GPR151 ag | FBW7 act | TEAD-YAP block | MITF primary
C[C@@H](O)[C@@H]1NC(=O)[C@H]2CN(C(=O)OCc3ccccc3)CCN2C1=O | 0 | 0 | 7 | 15
Nc1nc2c3cc4c(nc3sc2c2ccccc12)CCC4 | -4 | 0 | 34* | -14
CCCCOC(=O)CSc1nnc(-c2ccc(N(C)C)cc2)o1 | 2 | 0 | 41* | -11
O=C1CC[C@@H](C(=O)N2CCC(CO)(CCc3ccccc3)CC2)N1 | 1 | 0 | 0 | -7
COc1ccc(/C=C2\Oc3cc(OC(=O)c4cccnc4)ccc3C2=O)cc1 | 0 | 0 | 41* | 21
Oc1cccc(/C=N/NC(=S)NCCN2CCOCC2)c1O | 0 | -1 | -18 | 106*
CCOC(=O)c1ccc(Nc2c3c(nc4ccccc24)CCC3)cc1 | 0 | 0 | 42* | -7
COc1ccc(OC)c(NC(=O)c2ccc(Cl)cc2Cl)c1 | 0 | 0 | -8 | 9
COc1ccccc1N1CCN(C(=O)c2cc(OC)c(OC)c(OC)c2)CC1 | 1 | 0 | 64* | -8
Cc1cc(Cl)ccc1OCC(=O)Nc1ccccn1 | -1 | 0 | 67* | 12

Compound activity (PubChem BioAssay)
